Results reported in PubChem BioAssay (NCATS).
Calls of active or inactive are those of the source. Calls follow the shape of the dose curve; as a rule, active = well fitted curve in the direction sought with a large enough effect; inconclusive = small, poorly fitted or top-dose-only effect, or effect the other way, or another doubt; inactive = no such curve, though single readings can be large or run the other way.

assay: qHTS for Inhibitors of Cell Surface uPA Generation: Validation Assay (AID 493164); details: mouse cells, plasminogen activation; series mostly up to 38.3 µM;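 also: RAW 264.7 macrophage cells exposed to compound for 18 h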
Description: NIH Chemical Genomics Center [NCGC]
NIH Molecular Libraries Probe Centers Network [MLPCN]
Assay Submitter (PI): Thomas Bugge
The overall objective of this project is to perform a quantitative high throughput screen (qHTS) to identify novel compounds that inhibit the generation of cell surface urokinase activity. The urokinase plasminogen activator (uPA) is one of the two primary endogenous systems that mediate plasminogen activation into plasmin. Members of this system, including uPA and its receptor (uPAR), are overexpressed in several malignant tumors. This system plays a major role in adhesion, migration, invasion and metastasis of cancer cells. Small molecule inhibitors of the uPA system will serve as probes to understand the molecular mechanisms of the uPA cascade and better understanding the microenvironmental circumstances that facilitate the activation of plasminogen by uPA, and finally may provide novel candidate agents for anticancer drug therapy.
[…] […] Upon inhibition of the uPA activation cascade, the subsequent cell surface uPA activity-dependent translocation of LF into the cytoplasm is inhibited. ATP-Lite is used to measure intracellular ATP concentrations, which remain increased if LF entry into the cytoplasm is inhibited. This validation assay was performed using a small set of validation compounds.
uPA assay protocol summary:
RAW 264.7 cells were maintained in DMEM medium (Invitrogen, Carlsbad, CA) at 37C under a humidified atmosphere containing 5% CO2 and 95% air. The medium contained 10% FBS, 1 mM sodium pyruvate and 50 U/ml penicillin/streptamycin (Invitrogen, Carlsbad, CA). All compounds were screened as 7-point titration from 2.45 nM to 38.3 uM final concentration. The assay was performed in 1536-well format plate as follows:
1.Dispensing RAW 264.7 cells into 1536-well, white walled tissue culture plates at a density of 4000 cells/well (4 uL).
2.Incubation at 37 C in a 5% CO2 incubator overnight.
3.Serially diluting compounds (1:5 serial dilution; 0.0024 uM to […] final concentration) in 23 nl DMSO.
5.Incubating the compound and reagent-treated plates for 18 hours at 37 C in a 5% CO2 incubator.
6.Adding ATP-Lite (3 ul).
7.Reading plates by ViewLux with an exposure length of 5 seconds.

Q: For `Nc1ncnc2n[nH]c(Nc3ccc(F)cc3)c12`, which outcome is on record?
A: inactive

Q: With `NC(N)=NCCCCN=C(N)N` as the molecule, how does the outcome read?
A: inactive

Q: For `Clc1ccc2c(c1)N=C(N1CCNCC1)c1ccccc1N2`, which outcome is on record?
A: inactive

Q: With `COc1cccc2c1[C@@H]1CN(CCCCn3c(=O)[nH]c4c(sc5ncc(-c6ccccc6)nc54)c3=O)C[C@@H]1CO2` as the molecule, how does the outcome read?
A: inactive

Q: For `O=C1NC(c2cccc([N+](=O)[O-])c2)=CCN1c1ccccc1O`, which outcome is on record?
A: inactive

Q: With `Cc1nn(-c2ccccc2)c(C)c1/C=N/N1CCN(Cc2ccccc2)CC1` as the molecule, how does the outcome read?
A: inactive

Q: Which outcome does the source give for `O=[N+]([O-])c1ccc(-c2nc(-c3ccc(F)cc3)c(-c3ccncc3)[nH]2)cc1` here?
A: inactive

Q: Which outcome does the source give for `N[C@@H](Cn1ccc(=O)c(O)c1)C(=O)O` here?
A: inactive

Q: Which outcome does the source give for `CN(C)c1cc2c(Nc3ccc4c(cnn4Cc4ccccc4)c3)ncnc2cn1` here?
A: inactive

Q: Which outcome does the source give for `Brc1ccc([C@H]2CN3CCSC3=N2)cc1` here?
A: inactive

Q: For `CCN(CC)CCNC(=O)c1ccc(NS(C)(=O)=O)cc1`, which outcome is on record?
A: inactive

Q: For `O=C1NC(=O)/C(=C/c2ccc3c(c2)OC(F)(F)O3)S1`, which outcome is on record?
A: inactive

Q: For `C[N+](C)(C)CCO`, which outcome is on record?
A: inactive

Q: With `COc1ccccc1N1CCN(CCN2C(=O)CC3(CCCC3)CC2=O)CC1` as the molecule, how does the outcome read?
A: inactive

Q: With `CC(C)N(CCC(=O)c1ccc2ccccc2c1)Cc1ccccc1` as the molecule, how does the outcome read?
A: inactive

Q: For `Cn1cnc2c(NCc3ccccc3)nc(NCCO)nc21`, which outcome is on record?
A: inactive

Q: For `COC(=O)C1=CO[C@@H](O)[C@@H]2C(CO)=CC[C@H]12`, which outcome is on record?
A: inactive
